# Measurements from PubChem BioAssay (EPA / NIEHS).
# Active and inactive are the calls of the source. Rule for the calls: active = hit-call score of the fitted dose curve at least 0.9, where 1 is the maximum; inactive = score below 0.9.
# System: not listed separately
# Test: ATG_BRE_CIS: Attagene CIS-FACTORIAL HepG2 Assay for human Bone Morphogenetic Protein (BMP) Response Element (BRE) (AID 2282933)
# Details: HepG2 BMP response element reporter, Attagene transcription factor profiling; actives raise or lower the signal
# Method in brief: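 Gain- or loss-of-signal was derived by bidirectional fitting against DMSO controls. The signal came from reporter mRNA, measured by RT-PCR and capillary electrophoresis, in HepG2 cells transiently carrying multiple reporter units and dosed for 24 h.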
Compound,outcome,AC50
c1ccc2cnccc2c1,inactive,
CCC(C)N (stereo unspecified),inactive,
CCCCC(C=O)CC (stereo unspecified),inactive,
[Cl][Eu]([Cl])[Cl],inactive,
O=C1CCCCC1C1CCCCC1 (stereo unspecified),inactive,
Nc1cccc(N)n1,inactive,
CC(C)(C)C1CCC(=O)CC1,inactive,
C=CC(=O)OCCCCCCOC(=O)C=C,,24.5 µM (active)
CC(C)(CO)C(O)C(=O)NCCCO (stereo unspecified),inactive,
CCOC(=O)/C=C\C(=O)OCC,inactive,
CCCCNS(=O)(=O)c1ccccc1,inactive,
CCCC(CC)c1ccccc1 (stereo unspecified),inactive,
CC(C)c1ccc(O)c(C(C)C)c1,inactive,
CC(C)COC(=O)CC(C(=O)OCC(C)C)S(=O)(=O)O (stereo unspecified),inactive,
CC(C)CCOCc1ccccc1,inactive,
C=CC(=O)OCC(C)OCC(C)OCC(C)OC(=O)C=C (stereo unspecified),inactive,
CC=C(C)C(C)=O,inactive,

Compound,outcome,AC50
CC(C)CC(=O)OCc1ccccc1,inactive,
CCCCCCC=O,inactive,
O=C1CCCCCCCCCCC1,inactive,
C1CNCCN1,inactive,
O=C(O)CCC(=O)O,inactive,
CCCCC1CCC(=O)O1 (stereo unspecified),inactive,
CC(=O)c1ccc(S(=O)(=O)NC(=O)NC2CCCCC2)cc1,inactive,
C=C(C)C(=O)OCC(O)COc1ccc(C(C)(C)c2ccc(OCC(O)COC(=O)C(=C)C)cc2)cc1 (stereo unspecified),,24.8 µM (active)
CC1CC(=O)CC(C)(C)C1 (stereo unspecified),inactive,
[Cl][Sc]([Cl])[Cl],inactive,
O=S(=O)(O)c1ccc(Nc2nc(Nc3ccc(C=Cc4ccc(Nc5nc(Nc6ccc(S(=O)(=O)O)cc6)nc(N(CCO)CCO)n5)cc4S(=O)(=O)O)c(S(=O)(=O)O)c3)nc(N(CCO)CCO)n2)cc1,inactive,
CC(CC=O)CC(C)(C)C (stereo unspecified),inactive,
C[Si]1(C)O[Si](C)(C)O[Si](C)(C)O[Si](C)(C)O[Si](C)(C)O1,inactive,
CCCCCCCCCCCC(=O)OCC,inactive,
C=C(C)C(=O)OCCOC(=O)C(=C)C,inactive,
CCC1COC(=O)O1 (stereo unspecified),inactive,
CCCCOC(=O)C(C)CC (stereo unspecified),inactive,

# Target: Retinoic acid receptor alpha (Homo sapiens) (UniProt P10276)
# Test: ATG_DR5_RAR_CIS: Attagene CIS-FACTORIAL HepG2 Assay for human Retinoic Acid Receptor Alpha (RARE), DR5 submotif (AID 2282934);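 for AC50: reporter responds to endogenous RAR alpha beta and gamma in HepG2 not RARA alone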
# Details: HepG2 Attagene cis-factorial RARE DR5 reporter, mRNA; actives raise or lower the signal
# Method in brief: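 HepG2 cells transiently transfected with multiplexed reporter units under cis (DR5 RARE) promoters, so endogenous transcription factor activity is measured. After 24 h compound exposure, reporter mRNA is quantified by RT-PCR with fluorescent labelling and capillary electrophoresis; bidirectional fitting versus DMSO.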
# Sequence of Retinoic acid receptor alpha (Homo sapiens) (P10276 whole entry, looked up): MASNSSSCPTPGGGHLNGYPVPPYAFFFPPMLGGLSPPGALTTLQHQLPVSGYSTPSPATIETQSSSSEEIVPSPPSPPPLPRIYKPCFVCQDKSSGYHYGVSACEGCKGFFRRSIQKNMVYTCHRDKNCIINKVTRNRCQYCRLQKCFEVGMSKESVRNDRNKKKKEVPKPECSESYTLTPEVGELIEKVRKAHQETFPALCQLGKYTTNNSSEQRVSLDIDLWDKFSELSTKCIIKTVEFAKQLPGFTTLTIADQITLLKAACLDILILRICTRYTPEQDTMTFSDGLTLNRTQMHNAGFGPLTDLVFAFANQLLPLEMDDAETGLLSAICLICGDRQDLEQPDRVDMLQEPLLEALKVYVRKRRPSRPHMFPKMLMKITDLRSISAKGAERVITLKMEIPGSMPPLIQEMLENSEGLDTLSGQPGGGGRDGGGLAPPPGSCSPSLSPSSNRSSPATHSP
Compound,outcome,AC50
CC(C)(c1ccccc1)c1ccc(Nc2ccc(C(C)(C)c3ccccc3)cc2)cc1,inactive,
c1ccc2cnccc2c1,inactive,
CCC(C)N (stereo unspecified),inactive,
CCCCC(C=O)CC (stereo unspecified),inactive,
[Cl][Eu]([Cl])[Cl],inactive,
O=C1CCCCC1C1CCCCC1 (stereo unspecified),inactive,
Nc1cccc(N)n1,inactive,
CC(C)(C)C1CCC(=O)CC1,inactive,
C=CC(=O)OCCCCCCOC(=O)C=C,inactive,
CC(C)(CO)C(O)C(=O)NCCCO (stereo unspecified),inactive,
CCOC(=O)/C=C\C(=O)OCC,inactive,
CCCCNS(=O)(=O)c1ccccc1,inactive,
CCCC(CC)c1ccccc1 (stereo unspecified),inactive,
CC(C)c1ccc(O)c(C(C)C)c1,inactive,
CC(C)COC(=O)CC(C(=O)OCC(C)C)S(=O)(=O)O (stereo unspecified),inactive,
CC(C)CCOCc1ccccc1,inactive,
C=CC(=O)OCC(C)OCC(C)OCC(C)OC(=O)C=C (stereo unspecified),inactive,
CCCCCCCCCCCC(=O)N(C)CC(=O)O,inactive,
CC=C(C)C(C)=O,,43 µM (active)

Compound,outcome,AC50
CC(C)CC(=O)OCc1ccccc1,inactive,
CCCCCCC=O,inactive,
O=C1CCCCCCCCCCC1,inactive,
C1CNCCN1,inactive,
O=C(O)CCC(=O)O,inactive,
COC(OC)(C(=O)c1ccccc1)c1ccccc1,inactive,
CCCCC1CCC(=O)O1 (stereo unspecified),inactive,
CC(=O)c1ccc(S(=O)(=O)NC(=O)NC2CCCCC2)cc1,inactive,
C=C(C)C(=O)OCC(O)COc1ccc(C(C)(C)c2ccc(OCC(O)COC(=O)C(=C)C)cc2)cc1 (stereo unspecified),inactive,
CC1CC(=O)CC(C)(C)C1 (stereo unspecified),inactive,
[Cl][Sc]([Cl])[Cl],inactive,
O=S(=O)(O)c1ccc(Nc2nc(Nc3ccc(C=Cc4ccc(Nc5nc(Nc6ccc(S(=O)(=O)O)cc6)nc(N(CCO)CCO)n5)cc4S(=O)(=O)O)c(S(=O)(=O)O)c3)nc(N(CCO)CCO)n2)cc1,inactive,
CC(CC=O)CC(C)(C)C (stereo unspecified),inactive,
C[Si]1(C)O[Si](C)(C)O[Si](C)(C)O[Si](C)(C)O[Si](C)(C)O1,inactive,
CCCCCCCCCCCC(=O)OCC,inactive,
C=C(C)C(=O)OCCOC(=O)C(=C)C,inactive,
CCC1COC(=O)O1 (stereo unspecified),inactive,
CCCCOC(=O)C(C)CC (stereo unspecified),inactive,
